# Counter-ions that a name gives are not always drawn. Out of some 1,700 compounds screened, about 15 (0.9%) showed activity. This excerpt belongs to a sample that is enriched for actives. Values without a mark were called inactive.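 Rule for the calls: active = infection cut by 80% or more with cell growth above 90% in both runs; inactive = the rest.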
# System: HSV-1 strain 17 YFP-ICP4 in A549
# Assay: HSV-1 infection relative to DMSO (ICP4-YFP per H2B-RFP signal); higher = more viral infection (less antiviral activity), active = hit call of the paper
# Details: 10 µM; 48 h; MOI: 0.1
# Description: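 Selleck FDA-approved library (L1300) screened in duplicate at 10 µM on A549 H2B-mRuby cells in 384-well plates, infected with HSV-1 strain 17 YFP-ICP4 at MOI 0.1 one hour before drug addition. Imaged after 2 days at 37°C. Cell growth (H2B-RFP) and infection (ICP4-YFP) are expressed as % of DMSO-treated wells. Hits: growth >90% and infection <20% of DMSO.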
row,Compound,HSV-1 infection
1,O=C(O)CCCC[C@@H]1CCSS1 (racemic) [Thioctic acid],66.1%
2,N=C(N)NCCC[C@@H](NC(=O)[C@@H]1CCCN1C(=O)[C@@H]1CSSCCC(=O)N[C@@H](Cc2ccc(O)cc2)C(=O)N[C@@H](Cc2ccccc2)C(=O)N[C@@H](CCC(N)=O)C(=O)N[C@@H](CC(N)=O)C(=O)N1)C(=O)NCC(N)=O [Desmopressin Acetate],103%
3,NC(=O)CCC(N)C(=O)O (racemic) [DL-Glutamine],114%
4,COc1ccc(Cl)c(Nc2nc3ccccc3nc2NS(=O)(=O)c2cccc(NC(=O)C(C)(C)N)c2)c1 [Pilaralisib (XL147)],93.5%
5,COc1ccc(-c2nc3cc(C4=NNC(=O)CC4C)ccc3[nH]2)cc1 (centres undefined) [Pimobendan],68.5%
6,CC(=O)[C@@]1(O)CC[C@H]2[C@@H]3CCC4=CC(=O)CCC4=C3[C@@H](c3ccc(N(C)C)cc3)C[C@@]21C [Ulipristal],91.8%
7,CCCN(CCC)C(=O)C1=Cc2ccc(-c3ccc(C(=O)N4CCCC4)cc3)cc2N=C(N)C1 [Motolimod (VTX-2337)],82.9%
8,CN[C@H]1C(=O)N[C@@H]2Cc3ccc(cc3)Oc3cc4cc(c3O[C@@H]3O[C@H](C(=O)O)[C@@H](O)[C@H](O)[C@H]3NC(=O)CCCCCCCCC(C)C)Oc3ccc(cc3Cl)[C@@H](O)[C@@H]3NC(=O)[C@H](NC(=O)[C@@H]4NC(=O)[C@@H](NC2=O)c2cc(cc(O)c2Cl)Oc2cc1ccc2O)c1ccc(O)c(c1)-c1c(O[C@H]2O[C@H](CO)[C@@H](O)[C@H](O)[C@@H]2O)cc(O)cc1[C@@H](C(=O)NCCCN(C)C)NC3=O [Dalbavancin],95.9%
9,CCCCN1CCCC[C@H]1C(=O)Nc1c(C)cccc1C [Levobupivacaine HCl],70.8%
10,COc1ccc([C@H]2CNC(=O)C2)cc1OC1CCCC1 [S- (+)-Rolipram],97.4%
11,CC(C)C[C@H](N)C(=O)O [L-Leucine],100%
12,COC(=O)c1ccccc1O [Methyl salicylate],81.4%
13,CCCCC(=O)N(Cc1ccc(-c2ccccc2-c2nn[nH]n2)cc1)C(C(=O)O)C(C)C.CCOC(=O)C(C)CC(Cc1ccc(-c2ccccc2)cc1)NC(=O)CCC(=O)O (centres undefined) [Sacubitril/valsartan (LCZ696)],116%
14,FC(F)(F)c1ccc(CNc2ccc(Cc3c[nH]c4ncc(Cl)cc34)cn2)cn1 [Pexidartinib (PLX3397)],102%
15,Cc1ccccc1N1CCN(CCc2nnc3n2CCCC3)CC1 [Dapiprazole Hydrochloride],135%
16,CC(C)C[C@H](NC(=O)CNC(=O)c1cc(Cl)ccc1Cl)B1OC(=O)C(CC(=O)O)(CC(=O)O)O1 [Ixazomib Citrate (MLN9708)],80.4%
17,CCNC(=O)[C@@H]1CCCN1C(=O)[C@H](CCCNC(=N)N)NC(=O)[C@H](CC(C)C)NC(=O)[C@@H](CC(C)C)NC(=O)[C@H](Cc1ccc(O)cc1)NC(=O)[C@H](CO)NC(=O)[C@H](Cc1c[nH]c2ccccc12)NC(=O)[C@H](Cc1c[nH]cn1)NC(=O)[C@@H]1CCC(=O)N1 [Leuprolide Acetate],113%

row,Compound,HSV-1 infection
1,CCNC(=O)[C@@H]1CCCN1C(=O)[C@H](CCCNC(=N)N)NC(=O)[C@H](CC(C)C)NC(=O)[C@@H](CC(C)C)NC(=O)[C@H](Cc1ccc(O)cc1)NC(=O)[C@H](CO)NC(=O)[C@H](Cc1c[nH]c2ccccc12)NC(=O)[C@H](Cc1c[nH]cn1)NC(=O)[C@@H]1CCC(=O)N1 [Leuprorelin Acetate],105%
2,O=C(O)c1ccc(-n2nc(-c3ccccc3O)nc2-c2ccccc2O)cc1 [Deferasirox],79.8%
3,CC(C)(C)NC(=O)N[C@H](C(=O)N1C[C@H]2[C@@H]([C@H]1C(=O)NC(CC1CCC1)C(=O)C(N)=O)C2(C)C)C(C)(C)C (some centres undefined) [Boceprevir],110%
4,COc1c(C)c2c(c(O)c1C/C=C(\C)CCC(=O)O)C(=O)OC2 [Mycophenolic acid],14.4% (active)
5,C[C@H](Oc1ccc(S(C)(=O)=O)cc1C(=O)N1CCN(c2ncc(C(F)(F)F)cc2F)CC1)C(F)(F)F [Bitopertin],92.8%
6,CCCCCCCCOc1ccccc1C(=O)Nc1ccc(C(=O)OCC[N+](C)(CC)CC)cc1 [Otilonium Bromide],60.5%
7,OC[C@@H](O)CN1CCN(c2ccccc2)CC1 [Levodropropizine],64.9%
8,CC(C)Nc1cc(-c2c[nH]c(C(=O)N[C@H](CO)c3cccc(Cl)c3)c2)c(Cl)cn1,69.3%
9,O=C(Cn1ccnc1[N+](=O)[O-])NCc1ccccc1 [Benznidazole],115%
10,CC(C)C[C@H](NC(=O)CNC(=O)c1cc(Cl)ccc1Cl)B(O)O [Ixazomib (MLN2238)],77.3%
11,N[C@@H]1CN(c2c(F)cc3c(=O)c(C(=O)O)cn([C@@H]4C[C@@H]4F)c3c2Cl)CC12CC2 [Sitafloxacin Hydrate],111%
12,O=C([O-])[O-].[Na+].[Na+] [Sodium carbonate],88%
13,NC(=O)c1nc(F)cnc1O [Favipiravir (T-705)],102%
14,O=C1/C(=C2\Nc3ccccc3C2=O)Nc2ccccc21 [Indigo],105%
15,C=CCN1CCCC1CNC(=O)c1cc2nn[nH]c2cc1OC (centres undefined) [Alizapride HCl],55.1%
16,CNC(=O)[C@H](Cc1ccccc1)NC(=O)[C@H](CC(C)C)[C@H](CSc1cccs1)C(=O)NO [Batimastat (BB-94)],45.6%
17,CCOC(=O)[C@@H](N)Cc1ccc(-c2cc(O[C@H](c3ccc(Cl)cc3-n3ccc(C)n3)C(F)(F)F)nc(N)n2)cc1 [Telotristat Etiprate (LX 1606 Hippurate)],80.1%

# From the supplement of paper PMC11537057
